Consider 27 molecules from PubChem BioAssay (NCATS).

Results filed as inconclusive are left out. Where a structure was tested more than once in an assay, its records may differ in their call. The source made the active and inactive calls. Unless noted, calls follow the shape of the dose curve; as a rule, active = well fitted curve in the direction sought with a large enough effect; inconclusive = small, poorly fitted or top-dose-only effect, or another doubt; inactive = no such curve, though single readings can be large; an effect the other way counts as inactive or inconclusive.

Experiment [1] in a line: qHTS for Inhibitors of Plasmodium falciparum (DD2) proliferation (AID 504314).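 Also: parasite DNA measured by SYBR Green fluorescence after red cell lysis.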 The method in brief: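 SYBR Green DNA-fluorescence growth assay: infected RBCs at 0.3% parasitemia, 2.5% hematocrit, 72 h compound exposure, 37C, 5% CO2; overnight lysis with dye at RT; normalized to 0.29 uM artemisinin and vehicle.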
Experiment [2] is described as follows: qHTS for Inhibitors of Plasmodium falciparum (7G8) proliferation (AID 504316). Also: series mostly up to about 6.7 µM; nearly all actives have a fitted effect of over 65% in size. An outline of the steps: (§1)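 Parasite growth measured as SYBR Green DNA fluorescence (ex 485, em 535 nm) after overnight lysis following 72 h culture at 37 °C, 0.3% parasitemia, 2.5% hematocrit. Values normalized against DMSO and 0.29 uM artemisinin controls, with plate-stack correction.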

Experiment [3] can be described thus: qHTS for Inhibitors of Plasmodium falciparum (HB3) proliferation (AID 504318). Also: nearly all actives have a fitted effect of over 60% in size. An outline of the steps: as §1
A general note: In qHTS, concentration-response curves come from the screen itself.

Experiment [4] can be described thus: qHTS for Inhibitors of Plasmodium falciparum (CP250) proliferation (AID 504320). The method in brief:
as §1

Experiment [5] concerns the target Atrial natriuretic peptide receptor 1 (Homo sapiens) (UniProt P16066). The experiment in a line: Natriuretic polypeptide receptor (hNpr1) antagonism - Pilot CMLD screen (AID 1347052; calls by dose curve;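 also: cGMP level read as GloSensor luciferase luminescence after agonist stimulation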; also: potency is read from the fitted curve at half-maximal effect).

Chain of Atrial natriuretic peptide receptor 1 (Homo sapiens) (P16066 whole entry, looked up): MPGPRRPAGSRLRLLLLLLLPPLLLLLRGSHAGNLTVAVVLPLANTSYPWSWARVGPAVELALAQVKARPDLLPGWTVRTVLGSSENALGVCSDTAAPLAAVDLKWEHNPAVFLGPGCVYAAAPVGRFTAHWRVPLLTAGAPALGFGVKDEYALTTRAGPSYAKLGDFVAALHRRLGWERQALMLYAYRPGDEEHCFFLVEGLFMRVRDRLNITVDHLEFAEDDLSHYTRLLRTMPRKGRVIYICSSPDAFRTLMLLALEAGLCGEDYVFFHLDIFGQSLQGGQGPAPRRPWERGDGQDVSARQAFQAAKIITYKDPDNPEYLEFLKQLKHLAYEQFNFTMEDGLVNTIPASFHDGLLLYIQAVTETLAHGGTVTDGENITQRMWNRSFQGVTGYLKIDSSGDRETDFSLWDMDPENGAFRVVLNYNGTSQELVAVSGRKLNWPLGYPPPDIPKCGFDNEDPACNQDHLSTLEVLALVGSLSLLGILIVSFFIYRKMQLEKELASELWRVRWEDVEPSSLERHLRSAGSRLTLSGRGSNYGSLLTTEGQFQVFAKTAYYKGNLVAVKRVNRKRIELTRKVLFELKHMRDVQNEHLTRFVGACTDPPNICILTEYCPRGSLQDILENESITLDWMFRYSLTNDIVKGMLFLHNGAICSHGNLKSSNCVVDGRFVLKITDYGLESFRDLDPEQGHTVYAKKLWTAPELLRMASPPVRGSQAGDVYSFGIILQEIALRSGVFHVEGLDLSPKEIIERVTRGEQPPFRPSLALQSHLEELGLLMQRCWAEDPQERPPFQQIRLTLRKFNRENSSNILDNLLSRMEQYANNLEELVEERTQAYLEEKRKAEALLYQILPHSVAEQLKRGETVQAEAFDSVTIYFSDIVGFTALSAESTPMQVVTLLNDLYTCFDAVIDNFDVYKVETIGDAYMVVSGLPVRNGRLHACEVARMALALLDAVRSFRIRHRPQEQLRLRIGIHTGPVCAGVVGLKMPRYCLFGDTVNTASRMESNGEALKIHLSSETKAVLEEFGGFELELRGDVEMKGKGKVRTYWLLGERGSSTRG

`C#CCN1C(=O)CC[C@@]23C1=NC(C(=O)OC)=C(C(=O)OC)[C@@H]2N(C)c1ccccc13`: the Potency result in experiment [1], in experiment [2], in experiment [3], in experiment [4] and in experiment [5] was “inactive” each time.

For `CC(=O)OC[C@H]1O[C@H](CC=NO[C@H](C)c2cn([C@H](CO)Cc3ccccc3)nn2)C=C[C@@H]1OC(C)=O`, the Potency entry in experiment [1], in experiment [2], in experiment [3], in experiment [4] and in experiment [5] was “inactive” throughout.

As for `CC(C)(C(O)c1ccc([N+](=O)[O-])cc1)[N+](=O)[O-]` (centres undefined), the Potency entry in experiment [1], in experiment [2], in experiment [3] and in experiment [5] was “inactive” throughout.

As to `C[C@@H]1CC[C@H]2C(=O)O[C@@H](Cc3ccccc3)CN2[C@@H]1c1ccc(Br)cc1`, the Potency result in experiment [1], in experiment [2], in experiment [3], in experiment [4] and in experiment [5] was “inactive” each time.

Turning to `COC(=O)C(C(=O)OC)C1c2ccccc2C=C(C2CC2)N1C(=O)OC` (centres undefined), the Potency entry in experiment [1], in experiment [2], in experiment [3] and in experiment [4] was “inactive” in each case. Further, the Potency in experiment [5] is 531 nM (active) and inactive.

As to `CCOC(=O)CN1C(=O)[C@]2(OCCC=C[C@@H]2C)c2ccccc21`, the Potency result in experiment [1], in experiment [2], in experiment [3], in experiment [4] and in experiment [5] was “inactive” throughout.

For the molecule `COc1cc2c(c(OC)c1)[C@H](C=Cc1ccccc1)[C@@H]([C@H](O)CO)OC2`, the Potency entry in experiment [1], in experiment [2], in experiment [3], in experiment [4] and in experiment [5] was “inactive” each time.

On to `C=CC1=C2C=C(C3CC3)N(CCOC)C=C2C(=O)C(C)(OC(=O)c2ccco2)C1=O` (centres undefined), for which the Potency result in experiment [1], in experiment [2], in experiment [3], in experiment [4] and in experiment [5] was “inactive” throughout.

On to `C=C(Nc1ccc(OC)cc1)C(=O)OC`, for which the Potency entry in experiment [1], in experiment [2], in experiment [3], in experiment [4] and in experiment [5] was “inactive” in each case.

On to `CCN(CCNC(=O)[C@H]1C=C(OC)C(=O)C[C@H](c2ccccc2)[C@@H]1C)C(C)=O`, for which the Potency result in experiment [1], in experiment [2], in experiment [3], in experiment [4] and in experiment [5] was “inactive” in each case.

For `C=CCOC(=O)N[C@@H](c1ccccc1)[C@@H](C)[N+](=O)[O-]`, the Potency entry in experiment [1], in experiment [2], in experiment [3], in experiment [4] and in experiment [5] was “inactive” each time.

Take `C=C(C(=O)OCC)C(=O)c1ccccc1`: the Potency entry in experiment [1], in experiment [2], in experiment [3], in experiment [4] and in experiment [5] was “inactive” in each case.

In the case of `COC1=C[C@H](C(=O)NCc2ccccn2)[C@@]2(C)Cc3ccccc3[C@@H]2CC1=O`, the Potency entry in experiment [1], in experiment [2], in experiment [3] and in experiment [5] was “inactive” in each case.

Turning to `COC1=C[C@H](C(=O)NCCNC(C)=O)[C@@]2(C)Cc3ccccc3[C@@H]2CC1=O`, the Potency result in experiment [1], in experiment [2], in experiment [3], in experiment [4] and in experiment [5] was “inactive” each time.

As to `CC(=O)C1=C(C)N(CC#C[Si](C)(C)C)C(=O)N(C(C)=O)C1c1ccccc1` (centres undefined), the Potency entry in experiment [1], in experiment [2], in experiment [3] and in experiment [5] was “inactive” each time.

On to `O=C1OC2(CCCCC2)CC2=C1[C@H]1O[C@](c3ccsc3)(Cc3ccccc31)O2`, for which the Potency result in experiment [1], in experiment [2], in experiment [3], in experiment [4] and in experiment [5] was “inactive” throughout.

For `C=CC[C@@H]1C=C(C(=O)OC)N(C(=O)C(F)(F)F)[C@@H](c2ccccc2Br)[C@@H]1C`, the Potency entry in experiment [1], in experiment [2], in experiment [3], in experiment [4] and in experiment [5] was “inactive” in each case.

Consider `C=CC1=C2C=C(C3CC3)N(CCN3CCOCC3)C=C2C(=O)C(C)(OC(=O)c2ccco2)C1=O` (centres undefined), for which the Potency entry in experiment [1], in experiment [2], in experiment [3], in experiment [4] and in experiment [5] was “inactive” throughout.

Consider `O=C(C=Cc1cccc([N+](=O)[O-])c1)c1ccccc1`, for which the Potency entry in experiment [1], in experiment [2], in experiment [3] and in experiment [4] was “inactive” in each case. Also, in experiment [5], the Potency is 2.99 µM (active).

As to `C#CCCCON=C1C[C@@H](O)[C@H](O)[C@H]2[C@@H]3C(=O)N(c4ccc(F)cc4F)C(=O)[C@@H]3CC[C@@H]12`, the Potency result in experiment [1], in experiment [2], in experiment [3] and in experiment [4] was “inactive” throughout. In addition, the Potency in experiment [5] was 0.422 µM (active).

Take `C=CCN1C(=O)[C@]2(OCCC=C[C@H]2C)c2ccccc21`: the Potency result in experiment [1], in experiment [2], in experiment [3], in experiment [4] and in experiment [5] was “inactive” each time.

`CCOC(=O)CN1C(=O)C2(CC(C)=C[C@@H](C)O2)c2c(Br)cccc21` (some centres undefined): the Potency result in experiment [1], in experiment [2], in experiment [3], in experiment [4] and in experiment [5] was “inactive” throughout.

With `COC1=C[C@H](C(=O)NCc2ccccc2)[C@H](C)[C@@H](c2ccccc2)CC1=O`, the Potency entry in experiment [1], in experiment [2], in experiment [3] and in experiment [5] was “inactive” in each case.

Consider `COC(=O)C1=C(C)N(Cc2ccco2)C(=O)NC1c1ccco1` (centres undefined), for which the Potency result in experiment [1], in experiment [2], in experiment [3], in experiment [4] and in experiment [5] was “inactive” throughout.

Turning to `C=CCOC(=O)NC(c1ccc(F)c(F)c1)C(C(=O)CCl)C(=O)OC` (centres undefined), the Potency entry in experiment [1], in experiment [2], in experiment [3] and in experiment [5] was “inactive” throughout.

On to `C=C[C@@]1(C)CCC=C2C(=O)CCC[C@H]21`, for which the Potency entry in experiment [1], in experiment [2], in experiment [3] and in experiment [5] was “inactive” throughout.

As to `CC=CC1=CC2=CC(=O)C(C)(OC(=O)c3c(C)cc(O)cc3O)C(=O)C2=CO1` (centres undefined), the Potency entry in experiment [1], in experiment [2], in experiment [3], in experiment [4] and in experiment [5] was “inactive” throughout.
